Laboratory results reported in PubChem BioAssay AID1159580 (chemical genetic matrix, 2015).
Hit rate of the full screen: of about 5,500 compounds, about 2,000 (36%) were called active. About 18% were inconclusive and are not listed. Cut-off read from the data, not from the text of the source: active = normalized growth mostly below about 0.91 (no sharp cut-off); inconclusive = no clear call, values can overlap the other calls; inactive = mostly above about 0.92. Some of the results follow.

Test: chemical genetic growth profiling, strain panel (AID 1159580);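 note: tested at 20 µM; growth read once vehicle control cultures reached saturation at 30 °C; 1 = growth at the plate median or of vehicle wells; lower values mean less growth of the strain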
Conditions: S. cerevisiae deletion strains, growth OD

Measured: normalized growth

C[N+]1(C)C2CC(OC(=O)C(CO)c3ccccc3)CC1C1OC12 (stereo unspecified)
inactive: locus YAL013W, strain DEP1, stronger effect = lower value 1.03 | locus YAL040C, strain CLN3, stronger effect = lower value 0.975 | locus YCL061C, strain MRC1 (second series), stronger effect = lower value 0.995 | locus YDR363W, strain ESC2, stronger effect = lower value 0.985 | locus YER002W, strain NOP16, stronger effect = lower value 0.997 | locus YGR229C, strain SMI1, stronger effect = lower value 1.05 | locus YMR263W, strain SAP30, stronger effect = lower value 1 | locus YMR307W, strain GAS1, stronger effect = lower value 1.01 | locus YNL128W, strain TEP1, stronger effect = lower value 0.992 | locus YNL175C, strain NOP13, stronger effect = lower value 0.973 | locus YNL197C, strain WHI3, stronger effect = lower value 0.982 | locus YNL224C, strain SQS1, stronger effect = lower value 0.988 | locus YNL322C, strain KRE1, stronger effect = lower value 1 | locus YOR083W, strain WHI5 (second series), stronger effect = lower value 0.978 | locus YPL055C, strain LGE1, stronger effect = lower value 1.02 | locus YPL241C, strain CIN2, stronger effect = lower value 0.993
